# Structures can show the parent of a compound that is named as a salt.
# System: HEPG2
# Test: Euclidean distance of Cell Painting phenotypic profile (signed KS, 77 features) to DMSO centroid (dimensionless distance); 5 or 10 uM (library dependent); higher = stronger phenotypic change vs DMSO (phenoactivity)
# Details: 48 h
# How it was run: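 Library compounds were applied at 10 or 5 uM, depending on the library, with 0.1% DMSO final, for 48 h to five cancer lines and a healthy fibroblast line. After staining, cells were imaged confocally at 20X across 9 fields per well, and Harmony extracted 77 features, each scored as a signed Kolmogorov-Smirnov statistic against vehicle wells on the same plate. Phenoactivity is the Euclidean distance between each profile and the median vehicle profile, with profiles first plate-position corrected, correlation-weighted and averaged over replicates at the top dose.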
row,SMILES,Euclidean distance
1,CC(C)N(CCC(=O)c1ccc2ccccc2c1)Cc1ccccc1,0.594
2,O=C1CCCC(=O)C1C(=O)c1ccc(C(F)(F)F)cc1[N+](=O)[O-] [Nitisinone],0.455
3,CCOC(=O)C1=C(C)NC(C)=C(C(=O)OC)C1c1cccc([N+](=O)[O-])c1 (centres undefined) [Nitrendipine],0.709
4,C/C(=C\C(=O)OCCCCCCCCC(=O)O)C[C@@H]1OC[C@H](C[C@@H]2O[C@H]2[C@@H](C)[C@H](C)O)[C@@H](O)[C@H]1O [Mupirocin calcium],0.518
5,CN[C@@H](C)C(=O)N[C@H]1CN(C(=O)CC(C)C)CC[C@H]2CC[C@@H](C(=O)NC(c3ccccc3)c3ccccc3)N2C1=O,0.91
6,C[C@H]1COc2c(N3CCN(C)CC3)c(F)cc3c(=O)c(C(=O)O)cn1c23 [Levofloxacin hydrate],0.54
7,O=C(Nc1ccccc1)OCC(CN1CCCCC1)OC(=O)Nc1ccccc1 (centres undefined) [Diperodon HCl],0.984
8,CC(C)Oc1ccc2c(=O)c(-c3ccccc3)coc2c1 [Ipriflavone (Osteofix)],0.723
9,CC(=O)[C@H]1CC[C@H]2[C@@H]3CC=C4C[C@@H](O)CC[C@]4(C)[C@H]3CC[C@]12C [Pregnenolone],0.703
10,CC(C)CC(N)=O [Isovaleramide],1.21
11,CCCN1CCCC[C@H]1C(=O)Nc1c(C)cccc1C [Ropivacaine],1.18
12,Cc1cnc(-c2cc(N3CCN(C(=O)CCS(C)(=O)=O)CC3)ncc2Cl)c(C)c1,0.662
13,COc1ccccc1N1CCN(CCCNc2cc(=O)n(C)c(=O)n2C)CC1 [Urapidil HCl],0.34
14,OCCN1CCN(CCCN2c3ccccc3Sc3ccc(C(F)(F)F)cc32)CC1 [Fluphenazine dihydrochloride],2.66

# — the supplement of paper PMC10127200
